Measured values as given in PubChem BioAssay.
Inconclusive results are not listed. Calls of active or inactive are those of the source.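 The calls were made as follows, unless noted: active = inhibition over a set limit, the all-compound mean plus 3 SD, in both replicate runs; inconclusive = over that limit in just one replicate run; inactive = at or under that limit in both runs.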

Experiments:
[1] = reducers of endogenous Her2 protein level, primary screen, SKBR3 breast tumor cells, AlphaScreen, ATP viability (AID 461;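 active = Her2 level under about 52% in both replicate screens, with viability over 70% of control, limit read from the data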;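 as to Her2 level: lower value means less Her2 protein in the cells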;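 as to viability: percent of carrier control wells set as 100% viability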); conditions: 18-24 h, measured here: SKBR3 viability, ATP luminescence, at 10 µM
[2] = target: Receptor tyrosine-protein kinase erbB-2 (Homo sapiens) (UniProt P04626); experiment: as above; conditions: 18-24 h, at 10 µM, stronger effect = lower value
[3] = SK-BR-3 cell growth inhibitors, pilot screen, 24 h, human (AID 572;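 active = viability at or below 10% of carrier control in both of two separate runs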;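 also: compound exposure lasted between 18 and 24 h rather than exactly 24 h; 100% = carrier-treated control wells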); conditions: SK-BR-3 viability, CellTiter-Glo luminescence, at 10 µM, stronger effect = lower value
[4] = HUVEC growth inhibition – cell-based, human, primary screen (AID 575;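 active = viability at or below 30% in both replicate assays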;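 also: 100% = median of untreated cell wells with 0.1% DMSO on each plate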); conditions: HUVEC proliferation, CellTiter-Glo luminescence, 72 h; at 10 µM; stronger effect = lower value
[5] = growth inhibitors of H69AR lung tumor, primary screen, human, duplicate replicates (AID 580;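 active = viability at or under a set limit in both replicates, limit being median viability minus 3 SD, cut at about 48% in these data, passing the limit was not always enough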;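 also: 100% = mean luminescence of untreated wells and 0% = no signal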); conditions: H69AR lung tumor cells viability, ATP luminescence, 72 h; at 10 µM; stronger effect = lower value
[6] = reversal of MRP1-mediated doxorubicin resistance, pilot screen, H69AR cells, doxorubicin co-treatment (AID 601;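 active = viability loss from added drug above about 55%, and viability with drug at most 40%, in both replicates, limit read from the data, passing the limit was not always enough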); conditions: CellTiter-Glo, 72 h, at 10 µM; for differential viability (reversal): stronger effect = higher value
[7] = 384-well plate pilot, post-Golgi transport modulator project, inhibition of yeast transport mutant growth (AID 636; in the data active = inhibition above about 31%); conditions: absorbance 615 nm, about 18 h, stronger effect = higher value
[8] = growth suppression of yeast trafficking mutant, preliminary HTS, modulators of trafficking downstream of Golgi apparatus project, 1536-format plate, OD 615 nm (AID 637; in the data active = inhibition above about 30%); conditions: yeast transport mutant growth, absorbance 615 nm, 18 h; stronger effect = higher value
[9] = OD615 S. cerevisiae growth inhibition, permissive medium, pilot counter-assay, permissive growth control for S. cerevisiae lifespan shortening project (AID 705;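 active = growth inhibition above 25% in both replicates, a cutoff set 3 SD above the mean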); conditions: OD615, 24 h, at 10 µM, stronger effect = higher value
[10] = Restrictive medium S. cerevisiae growth inhibition, OD615, pilot screen of yeast lifespan reduction project, restrictive growth control (AID 706;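 active = growth inhibition above a set limit, 3 SD over mean compound inhibition, in both replicates, cut at about 43% in these data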;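 also: modified DeaD lifespan yeast strain shifted to restrictive glucose medium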); conditions: OD615, 48 h, at 10 µM, stronger effect = higher value
[11] = viability gain of MRP-1-high H69AR cells under doxorubicin, pilot screen, MRP-1 activator project, CellTiter-Glo, duplicate (AID 807;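 active = viability increase at or above a cutoff of the median across tested compounds plus 3 SD, cut at about 8.5% in these data, passing the limit was not always enough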;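 also: compound pretreatment 18-22 h then 72 h combined with doxorubicin; 0% = doxorubicin alone and 100% = vehicle without doxorubicin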); conditions: H69AR viability with doxorubicin, CellTiter-Glo luminescence; at 10 µM; stronger effect = higher value
[12] = growth suppression of beta-catenin knockout HCT116, pilot screen, human colon tumor cells (AID 823;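 active = cell viability at or below a set limit in both duplicate runs, the limit being the all-compound median minus 4 SD, cut at about 23% in these data, passing the limit was not always enough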;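 also: 0% = wells killed by 20 µM Hyamine and 100% = untreated DMSO cell wells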); conditions: CellTiter-Glo, 60 h, at 10 µM, stronger effect = lower value
[13] = growth suppression of PTEN-deleted HCT116, pilot screen, cell-based, HCT116 clonal line, CellTiter-Glo (AID 824;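 active = viability at or below 27.92% in each of two runs, the all-compound median minus 4 SD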;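 also: 0% = 20 µM Hyamine control and 100% = vehicle cell control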); conditions: 60 h, at 10 µM, stronger effect = lower value
[14] = inhibitors of the yeast RAM network, pilot screen, dse1pr::URA3 reporter, 5-FOA selection (AID 869);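 also: 0% = DMSO wells with no growth and 100% = 10 µM 1-NA-PP1 with full growth; RAM network block rescues cells from 5-FOA so hits raise OD615 growth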; conditions: S. cerevisiae dse1pr::URA3 5-FOA growth, OD615, 2 d; at 10 µM; stronger effect = higher value; strain carries analog-sensitive mutant Cbk1 kinase
[15] = RAM signaling pathway blockade in yeast – S. cerevisiae, Pdr1DBD-CYC8 efflux-inhibited sensitized strain, primary screen (AID 1298;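 active = RAM network inhibition above 8.4% in each of two replicates, 3 SD over the compound average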;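 also: 0% = DMSO untreated cells without growth and 100% = 10 µM 1-NA-PP1 full growth; higher means more yeast growth rescued from 5-FOA killing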); conditions: S. cerevisiae cbk1-as DSE1-URA3 strain, 5-FOA growth OD615, 2 d; at 50 µM; stronger effect = higher value
[16] = H69AR cells + 2 uM doxorubicin, measured here: viability with 2 uM doxorubicin, stronger effect = lower value
[17] = H69AR cells, compound alone cytotoxicity

Chain of Receptor tyrosine-protein kinase erbB-2 (Homo sapiens) (P04626 whole entry, looked up): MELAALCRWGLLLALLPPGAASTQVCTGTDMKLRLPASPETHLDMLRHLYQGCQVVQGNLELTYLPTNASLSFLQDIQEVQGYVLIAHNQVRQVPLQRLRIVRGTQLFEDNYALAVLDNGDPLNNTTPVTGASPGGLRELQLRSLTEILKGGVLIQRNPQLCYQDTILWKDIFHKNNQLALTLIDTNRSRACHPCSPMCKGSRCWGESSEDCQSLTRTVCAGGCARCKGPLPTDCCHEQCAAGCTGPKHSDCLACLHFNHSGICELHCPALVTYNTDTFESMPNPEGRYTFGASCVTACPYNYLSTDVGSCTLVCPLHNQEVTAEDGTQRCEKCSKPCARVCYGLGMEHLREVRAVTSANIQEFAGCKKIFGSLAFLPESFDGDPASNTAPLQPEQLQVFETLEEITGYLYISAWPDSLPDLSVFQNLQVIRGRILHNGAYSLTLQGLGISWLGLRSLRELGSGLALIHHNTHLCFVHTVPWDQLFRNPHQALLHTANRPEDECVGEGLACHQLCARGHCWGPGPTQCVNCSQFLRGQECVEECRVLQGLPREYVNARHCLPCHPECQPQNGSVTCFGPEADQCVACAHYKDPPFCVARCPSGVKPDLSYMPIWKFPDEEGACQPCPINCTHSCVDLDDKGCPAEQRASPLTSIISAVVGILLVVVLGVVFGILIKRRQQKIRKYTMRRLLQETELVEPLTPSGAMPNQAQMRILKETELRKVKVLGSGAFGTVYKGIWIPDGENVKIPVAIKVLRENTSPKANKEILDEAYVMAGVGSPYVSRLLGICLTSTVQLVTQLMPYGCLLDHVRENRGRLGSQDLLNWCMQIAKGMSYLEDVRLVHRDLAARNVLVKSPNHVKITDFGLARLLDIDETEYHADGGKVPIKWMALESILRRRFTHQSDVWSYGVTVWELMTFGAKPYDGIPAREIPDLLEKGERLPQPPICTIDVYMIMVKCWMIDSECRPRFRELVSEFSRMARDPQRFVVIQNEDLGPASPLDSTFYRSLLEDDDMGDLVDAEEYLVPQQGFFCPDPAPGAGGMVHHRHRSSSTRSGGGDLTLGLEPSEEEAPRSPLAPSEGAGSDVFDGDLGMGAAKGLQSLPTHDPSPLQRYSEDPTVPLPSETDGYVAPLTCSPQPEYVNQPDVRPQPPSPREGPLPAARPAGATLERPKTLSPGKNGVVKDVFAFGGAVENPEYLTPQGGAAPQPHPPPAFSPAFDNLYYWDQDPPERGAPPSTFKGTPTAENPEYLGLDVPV

Row | SMILES | viability [1] | Her2 level [2] | viability [3] | viability [4] | viability [5] | differential viability (reversal) ([6]; H69AR cells + 2 uM doxorubicin) | viability [6, 16] | viability [6, 17] | inhibition [7] | inhibition [8] | growth inhibition [9] | growth inhibition [10] | viability increase [11] | viability [12] | viability [13] | inhibition [14] | RAM network inhibition [15]
1 | COc1ccc(S(=O)(=O)N2CCC(C(=O)Nc3c(F)cccc3F)CC2)cc1 | 88.5% | 111% (inactive) | 88.5% (inactive) | 96.5% (inactive) | 97.6% (inactive) | 0.885% (inactive) | 96.8% | 97.6% | 0.93% (inactive) | -4.17% (inactive) | -11.9% (inactive) | -14.8% (inactive) | -2.23% (inactive) | 99.6% (inactive) | 101% (inactive) | 3.77% (inactive) | 3.07% (inactive)
2 | CCn1cc(C(=O)NCc2ccccc2OC)c(=O)c2cc(S(=O)(=O)N(C)C)ccc21 | 78.5% | 89% (inactive) | 78.5% (inactive) | 78.3% (inactive) | 77.6% (inactive) | 9.22% (inactive) | 68.4% | 77.6% | -5.6% (inactive) | 0.17% (inactive) | -8.34% (inactive) | -17.1% (inactive) | -5.34% (inactive) | 87.1% (inactive) | 85.5% (inactive) | 1.88% (inactive) | 2.36% (inactive)
3 | Cc1nnc(N2C(=O)C(O)=C(C(=O)c3ccco3)C2c2ccc(F)cc2)s1 (stereo unspecified) | 99% | 98.5% (inactive) | 99% (inactive) | 120% (inactive) | 99.6% (inactive) | 8.77% (inactive) | 90.9% | 99.6% | -3.46% (inactive) | 1.67% (inactive) | -13.9% (inactive) | -28.6% (inactive) | -1.63% (inactive) | 106% (inactive) | 101% (inactive) | 0.21% (inactive) | 0.57% (inactive)
4 | COc1nnc(-c2ccc(C)c(S(=O)(=O)NCCO)c2)c2ccccc12 | 93.5% | 108% (inactive) | 93.5% (inactive) | 110% (inactive) | 87.9% (inactive) | -2.42% (inactive) | 90.3% | 87.9% | -1.04% (inactive) | -6% (inactive) | -0.385% (inactive) | 10% (inactive) | -1.67% (inactive) | 106% (inactive) | 101% (inactive) | -0.06% (inactive) | 2.58% (inactive)
5 | CCn1c(SCC(=O)Nc2cc(C)ccc2C)nc2c(c1=O)SC(C)C2 (stereo unspecified) | 90.5% | 116% (inactive) | 90.5% (inactive) | 74% (inactive) | 83.1% (inactive) | 15.4% (inactive) | 67.8% | 83.1% | -1.73% (inactive) | -0.5% (inactive) | -9.3% (inactive) | -6.79% (inactive) | -4.15% (inactive) | 93.6% (inactive) | 91.5% (inactive) | 1.16% (inactive) | 4.64% (inactive)
6 | COc1ccc(CCNC(=O)c2cnn3ccccc23)c(OC)c1OC | 92.5% | 98.5% (inactive) | 92.5% (inactive) | 78.8% (inactive) | 96.5% (inactive) | -0.525% (inactive) | 97% | 96.5% | -5.6% (inactive) | -2.67% (inactive) | -9.7% (inactive) | -2.3% (inactive) | -1.15% (inactive) | 101% (inactive) | 87.8% (inactive) | 1.33% (inactive) | 3.06% (inactive)
7 | COc1ccc(-c2nc3c(c(SCC(=O)N4CCOCC4)n2)COC(C)(C)C3)cc1 | 111% | 113% (inactive) | 111% (inactive) | 85.5% (inactive) | 89.2% (inactive) | -2.95% (inactive) | 92.1% | 89.2% | -2% (inactive) | 13.8% (inactive) | 2.8% (inactive) | -4.27% (inactive) | -1.69% (inactive) | 101% (inactive) | 103% (inactive) | 0.94% (inactive) | 2.02% (inactive)
8 | O=C1c2ccccc2C(=O)N1C/C=C/CN1C(=O)c2ccccc2C1=O | 85% | 91.5% (inactive) | 85% (inactive) | 86.5% (inactive) | 82.8% (inactive) | -9.46% (inactive) | 92.3% | 82.8% | -3.46% (inactive) | -0.33% (inactive) | 2.25% (inactive) | -1.58% (inactive) | -1.04% (inactive) | 90.3% (inactive) | 102% (inactive) | 3.1% (inactive) | 4.65% (inactive)
